# An excerpt weighted towards active compounds, which were near 6.6% of everything screened.
# GDH-TPI inh – inhibits GDH-TPI coupling enzymes, artifact for Mtb FBA screen | AID 588335 | GDH-TPI coupled enzyme counterscreen, NADH absorbance | inhibition, % at 4.8 µM | actives 1.2% (n = 360,000); in the data active = inhibition above about 30%;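 also: 0% = DMSO wells and 100% = wells lacking the enzyme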
# Bead autofluor – compound fluorescence in toxin protease inhibitor counterscreen; compound autofluorescence counterscreen, microsphere flow cytometry; stronger effect = higher value; actives 3.1% (n = 360,000); fluorescence intensity (test concentration not listed); in the data active = fluorescence intensity above about 16000; inconclusive = no clear call, values can overlap the other calls
# Mtb FBA inh – inhibitors of M. tuberculosis fructose-bisphosphate aldolase. purified M. tuberculosis FBA, fluorescence read-out. inhibition, % at 1 µM. actives 2.3% (n = 360,000). AID 588726; in the data active = inhibition above about 27%;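 also: 0% = vehicle and 100% = reference inhibitor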
# Target sequence (P9WQA3 whole entry, looked up): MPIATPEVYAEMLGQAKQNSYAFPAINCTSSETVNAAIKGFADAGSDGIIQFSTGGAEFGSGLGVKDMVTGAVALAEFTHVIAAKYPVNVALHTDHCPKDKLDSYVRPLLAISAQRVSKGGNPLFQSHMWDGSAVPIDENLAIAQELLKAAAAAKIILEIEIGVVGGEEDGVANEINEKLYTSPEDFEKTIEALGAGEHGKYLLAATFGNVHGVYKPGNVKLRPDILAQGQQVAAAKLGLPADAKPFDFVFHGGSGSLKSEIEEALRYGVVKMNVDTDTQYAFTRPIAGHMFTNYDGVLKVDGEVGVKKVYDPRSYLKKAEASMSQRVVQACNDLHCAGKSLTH
# Anthrax LF inh2 – anthrax lethal factor protease inhibition; P15917; multiplex microsphere protease cleavage assay, LF; inhibition, % at 10 µM; actives 0.12% (n = 360,000); AID 588501; also: plate controls were buffer without enzyme for full effect and enzyme alone for no effect
# BoNT-F LC inh – BoNT F light chain protease inhibition | actives 0.22% (n = 360,000) | Multiplex microsphere protease cleavage assay, flow cytometry | inhibition, % at 10 µM | AID 588497; in the data active = inhibition above about 35%, passing the limit was not always enough; inconclusive = no clear call, values can overlap the other calls; also: plate controls were buffer without enzyme for full effect and enzyme alone for no effect
# BoNT A protease – BoNT A light chain protease inhibition. multiplex microsphere protease substrate cleavage, flow cytometry. inhibition, % at 10 µM. actives 0.17% (n = 360,000). AID 588499; also: plate controls were buffer without enzyme for full effect and enzyme alone for no effect
# Starred values were filed as active, the others as inactive; ? = inconclusive; + = active, no number. Rule as the data show it, unless noted: active = inhibition above about 30%; inconclusive = no clear call, values can overlap the other calls; inactive = below that.
SMILES,GDH-TPI inh,Bead autofluor,Mtb FBA inh,Anthrax LF inh2,BoNT-F LC inh,BoNT A protease
COc1ccc(C2=NOC(C)(c3nnc(Cc4ccccc4)o3)C2)cc1 (stereo unspecified),11,3111,3,12,7,0
COc1ccccc1N(C)S(=O)(=O)c1ccc(C(=O)OCC(=O)c2c[nH]c3ccccc23)cc1,6,2728,3,1,-5,1
CCN(CC)c1ccc(C=Nc2cccnc2Cl)c(O)c1,25,4198,-5,-6,-28,1
CCC(=NCc1ccccc1)c1c(C(F)(F)F)[nH]n(-c2nc3ccccc3s2)c1=O,14,16663*,4,-4,-2,-2
COc1cc(C(=O)N2CCC(NC(=O)C(Cc3ccc(C)cc3)NC(C)=O)CC2)cc(OC)c1OC (stereo unspecified),12,22816*,-1,-4,-1,0
CC(=O)C1C(c2ccc3ncccc3c2)NC(=O)NC1(O)C(F)(F)F (stereo unspecified),-3,22750*,2,-2,0,-2
CCCOC(=O)Nc1ccc(S(=O)(=O)Nn2cnnc2)cc1,1,10933,0,-1,0,0
COc1ccc(-c2cc(C#N)nc(N3CCN(c4ccccc4)CC3)n2)cc1,-1,4354,3,-1,-17,-1
Cn1c(O)c(C=Nc2ccccc2)c(=O)n(C)c1=O,46*,2848,-3,10,-15,2
COc1ccccc1NCC(=O)N/N=C/c1cccnc1,2,23032*,2,-2,-3,-3
CCCc1nc2cc3c(cc2[nH]1)n(C)c(=O)n3C,-2,3526,5,7,-8,-3
C=CCN=C1S/C(=C\N(C)C)C(=O)N1S(=O)(=O)c1ccc(C)cc1,36*,3377,-3,3,4,1
CC(C)Cn1c(-c2ccccc2)nc(=S)c2c1CCCC2,34*,4380,-1,0,15,1
CCn1c(=O)cc(OCC(=O)NCCc2cccc(C)c2)c2ccccc21,-2,2426,3,-1,-2,0
COc1ccc(NS(=O)(=O)c2ccc3nc(COc4ccc(Cl)c(C)c4)[nH]c3c2)cc1,-3,1999,0,-2,-2,0
CN(C)/C=N/c1c(C(=O)NCc2ccccc2)nnn1Cc1ccccc1,12,18876*,1,2,12,8
Cc1ccc2[nH]c3c(=O)n(Cc4ccco4)cnc3c2c1,8,4479,4,-4,-3,-1
Cc1cc(C)n2nc(SCc3ccccc3F)nc2n1,-4,3718,+,-11,-3,1
Cc1ccc(-c2nc(Nc3cccc(O)c3)c3ccccc3n2)cc1,6,3912,-1,2,?,-5
COc1ccc(Oc2cccc(Cl)c2CNC(=O)CCCC(=O)O)cc1,-6,6395,2,-9,-8,-1
Cn1cnc2c(=O)sc3ccccc3c21,2,3766,-4,-12,?,1
CC(=O)c1ccc(C(=O)Nc2nnc(-c3ccc(Cl)cc3)o2)cc1,19,5021,-2,4,-3,0
Cc1ccc(C(=O)OCn2ncc(Cl)c(Cl)c2=O)cc1,4,17159*,-1,-2,-5,-2
O=C1CCCC2=C1C(c1ccc(Cl)cc1)n1c(s/c(=C\c3ccc4ccncc4c3)c1=O)=N2 (stereo unspecified),7,3020,-3,22,17,37*
O=C(CSc1ccc([N+](=O)[O-])cn1)Nc1nccs1,34*,5121,-3,7,3,2
SMILES,GDH-TPI inh,Bead autofluor,Mtb FBA inh,Anthrax LF inh2,BoNT-F LC inh,BoNT A protease
Cc1ccc(S(=O)(=O)c2cc3c(=O)n4cccc(C)c4nc3n(Cc3ccncc3)c2=N)cc1,-1,5591,5,4,1,1
COc1ccc(/C=N/NC(=O)c2cccc(O)c2)cc1Cn1nc(C)c([N+](=O)[O-])c1C,-1,8199,-6,-6,-2,1
CC(C)OC(=O)c1c(N)n(CCCN2CCOCC2)c2nc3ccccc3nc12,12,3587,147*,2,2,2
CC(=O)c1cccc(N(CC(=O)NC2CCCCC2)C(=O)CCC(=O)Nc2nc(C)cs2)c1,-4,3912,0,-8,15,-1
O=C(Nc1ccc(C(=O)O)cc1)/C(=C\C=C\c1ccccc1)NC(=O)c1cccc(Br)c1,42*,2526,-3,1,1,0
CCOc1ccc(C2=Nn3c(nnc3-c3ccc(OC)cc3)SC2)cc1,17,17851*,-4,-12,7,5
CCC1=CC(c2ccccc2)n2ncnc2N1 (stereo unspecified),12,3377,35*,-4,-4,1
Cc1cccc2c(N=O)c(O)[nH]c12,20,4379,-2,-2,2,0
C=CCOc1ccccc1CN1CCC(Oc2ccc(C(=O)N3CCCCC3)cc2)CC1,1,6586,1,0,-1,-1
COc1nc2ccccc2nc1OC,4,5663,-1,-6,-7,0
CS(=O)(=O)NCC(c1cccnc1)N1CCN(c2ccccc2F)CC1 (stereo unspecified),-1,4164,3,-1,-4,0
COc1ccc(-n2c(SCC(N)=O)nnc2-c2ccccc2F)cc1,16,16562*,-3,0,-2,0
Cc1c(C)c2cc(Cl)c(OCC(=O)N3C[C@H]4C[C@@H](C3)c3cccc(=O)n3C4)cc2oc1=O,10,5212,9,4,-4,0
C=CCn1c(CCNC(=O)c2ccccc2F)nnc1SCC(=O)Nc1ccccc1F,7,4459,-1,-2,0,-1
O=C(O)c1ccc(C(=O)O)c(C(=O)c2ccccc2)c1,14,17146*,-3,1,-5,-3
CCCNC(=O)C1(C)CCCN(C(=O)c2cccc(C#N)c2)C1 (stereo unspecified),0,3902,-1,-8,2,0
COc1ccc(-c2[nH]c(-c3ccc4c(c3)OCO4)nc2-c2ccccc2)cc1,9,3758,80*,-3,-16,0
CNC(=O)/C=C/c1cccc(C(F)(F)F)c1,9,2221,-2,2,40*,4
CCCCn1c(-c2ccc(Cl)cc2)nc2c(=O)n(C)c(=O)[nH]c21,0,2677,17,0,-3,0
O=C(c1sc2ccccc2c1Cl)N(Cc1ccco1)C1CCS(=O)(=O)C1 (stereo unspecified),4,23946*,-1,-3,-4,?
CCCCC(=O)Nc1ncc2c(n1)CC(C)(C)CC2=O,-5,2364,147*,-1,2,0
COc1ccc(-c2csc(N(Cc3ccco3)C(=O)c3cccs3)n2)cc1,10,4258,1,-10,-8,-1
Cc1ccc(C2CC2C(=O)NNC(=S)Nc2cccc(Cl)c2)cc1 (stereo unspecified),5,20873*,6,-2,-4,-1
O=C(NCCCN1CCCC1=O)c1cc(COc2ccc(F)cc2F)on1,1,6100,-3,-3,-7,-2
Cc1ccc2c(c1)COc1c3ccc(C(=O)N[C@@H](CO)C(C)C)cc3nn1-2,21,3214,33*,-4,-6,-1
CC1=C(C(=O)N2CCOCC2)C(c2ccsc2)C2=C(CCCC2=O)N1 (stereo unspecified),5,22793*,8,-2,3,2

# Compound activity as filed in PubChem.
